Many of the other results were omitted from the sample, so hits are more common in it than they were.
Giardia FBPA inh: qHTS Assay for Inhibitors of Fructose-1,6-bisphosphate Aldolase from Giardia Lamblia. purified Giardia FBPA. AID 2451, 2010. hit rate 0.71% among 290,000. Potency, µM (series often up to 59.6 µM), inactives show at the top dose activity, negative = inhibition, most hits filed as inhibitors; note: potency is the fitted concentration of half-maximal effect; % is set by controls: 0 for no effect and ±100 for the full control effect; nearly all actives have a fitted effect of over 55% in size
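40 nM FBPA preincubated 10 min at RT with compound (up to 57.5 uM final), then substrate plus GAPDH/TPI/NAD/arsenate coupling and diaphorase/resazurin added. Fluorescence read after 20 min at RT, 525/598 nm.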
RE007 growth inh: qHTS Assay for Inhibitors of the HIV-1 protein Vpr; S. pombe RE007 Vpr strain, BacTiter-Glo ATP luminescence, 24 h; Potency, µM (top dose mostly 92.2 µM), for inactives: at the highest dose activity change, negative = less growth, hits mostly inhibitors; hit rate 0.21% among 360,000; AID 651644, 2012; active = well fitted falling curve with a large enough effect; inconclusive = small, poorly fitted or top-dose-only effect; inactive = no such curve, though single readings can be large or run the other way; note: potency is the fitted concentration of half-maximal effect; % is set by controls: 0 for no effect and ±100 for the full control effect; nearly all actives have a fitted effect of over 50% in size
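Fission yeast RE007 carrying one integrated HIV-1 vpr copy, seeded at OD 0.01 in PMG+AL medium with 23 nL pinned compound. Grown 24 h at 30 degrees; viability read by BacTiter-Glo luminescence after 5 min.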
CHX counter: Cycloheximide Counterscreen for Small Molecule Inhibitors of Shiga Toxin. hit rate 12% among 300,000. cell reporter, cycloheximide protein synthesis inhibition counterscreen. max response, %; in the data active = max response mostly above about 13%, no sharp cut-off; inactive = mostly below about 14%; note: read at 38.3 µM for the half of the compounds with a filed dose; 0% is about no effect
LmPK inh: qHTS Assay for Inhibitors of Leishmania Mexicana Pyruvate Kinase (LmPK). hit rate 0.37% among 290,000. Q27686. AID 1721, 2009. purified LmPK, Kinase-Glo ATP luminescence, 1 h. Potency, µM (doses to about 57.5 µM), for the others: at the highest dose activity change, negative = inhibition, actives largely listed as inhibitors; note: potency is the fitted concentration of half-maximal effect; % is set by controls: 0 for no effect and ±100 for the full control effect
Target sequence (Q27686 whole entry, looked up): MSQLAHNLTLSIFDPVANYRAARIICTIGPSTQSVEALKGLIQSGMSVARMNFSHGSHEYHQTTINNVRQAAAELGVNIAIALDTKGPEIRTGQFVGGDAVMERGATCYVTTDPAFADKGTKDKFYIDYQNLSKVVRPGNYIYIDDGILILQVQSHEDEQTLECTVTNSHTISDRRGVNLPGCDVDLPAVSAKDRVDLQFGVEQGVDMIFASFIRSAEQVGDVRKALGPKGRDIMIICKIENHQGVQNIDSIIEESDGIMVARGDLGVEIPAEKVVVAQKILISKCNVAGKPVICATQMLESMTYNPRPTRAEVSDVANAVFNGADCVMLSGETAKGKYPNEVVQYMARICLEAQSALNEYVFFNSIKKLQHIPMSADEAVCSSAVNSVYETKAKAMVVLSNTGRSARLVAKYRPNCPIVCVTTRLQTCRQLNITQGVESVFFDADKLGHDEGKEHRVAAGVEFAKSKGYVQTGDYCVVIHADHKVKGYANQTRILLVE
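Purified LmPK (0.1 nM) converted ADP (0.1 mM) to ATP with PEP (0.5 mM) in imidazole buffer pH 7.2 with KCl and MgCl2, 1 h at room temperature. ATP was read by Kinase-Glo luminescence; data normalized to uninhibited and no-enzyme controls.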
Tb PYK inh: qHTS of Trypanosoma Brucei Inhibitors; TbPYK enzyme, Kinase-Glo Plus ATP luminescence, 45 min; Potency, µM (highest dose often 76.8 µM), for inactives: top-dose activity, negative = inhibition, actives largely listed as inhibitors; hit rate 0.12% among 410,000; AID 624173, 2012; note: potency is the fitted concentration of half-maximal effect; % is set by controls: 0 for no effect and ±100 for the full control effect; nearly all actives have a fitted effect of over 50% in size
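T. brucei PYK with substrate was exposed to pin-transferred compounds across a concentration series, then started with 130 uM ADP (final). After 45 min at room temperature, Kinase-Glo Plus luminescence was read, normalized and curve-fitted.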
Shiga toxin inh: A qHTS for Small Molecule Inhibitors of Shiga Toxin; Vero cells, Shiga toxin protein synthesis inhibition reporter; inhibition, % at 38.7 µM; AID 2315, 2010; hit rate 9.2% among 290,000; in the data active = inhibition mostly above about 28%, no sharp cut-off; inactive = mostly below about 43%; note: 0% is about no effect
The depositor's hits bear a star; ? = inconclusive; · = not tested or not shown; + = active, no number; [ ] = dose if it differs, or a comment. Unless noted, calls come from the whole dose curve; as a rule, active = well fitted curve in the direction sought with a large enough effect; inconclusive = small, poorly fitted or top-dose-only effect, or another doubt; inactive = no such curve, though single readings can be large; an effect the other way counts as inactive or inconclusive.

SMILES	Giardia FBPA inh	RE007 growth inh	CHX counter	LmPK inh	Tb PYK inh	Shiga toxin inh
CCN(C(=O)Cn1nc(Cc2ccncc2)c2ccccc2c1=O)c1cccc(C(F)(F)F)c1	·	·	·	·	0.6%	·
Cc1cc(NC(=O)c2ccco2)cc(-c2nc3cc(Cl)ccc3o2)c1O	·	·	·	·	1.0%	·
Cn1cccc1C(=O)C(=O)Nc1ccc(Cl)cc1	-0.3%	?	51.8*	?	-11.6%	81.0*
Clc1ccc(OCCOCCN2CCCCC2)c(Br)c1	?	-2.9%[3.69 µM]	6.0	-9.8%	·	20.7
Nc1ccc(C(=O)Nc2cccc(N)c2)cc1	-10.4%	·	19.8*	-23.5%	-0.3%	76.9*
Cc1ccc(Cl)c2sc(N3CCN(C(=O)C4CC4)CC3)nc12	·	·	·	·	-2.7%	·
Cc1ccc(CCNC(=O)C(CC(C)C)NS(=O)(=O)c2ccc3c(c2)oc(=O)n3C)cc1 (stereo not given)	·	·	·	·	-1.1%	·
Cc1ccc(COc2ccccc2C(=S)N2CCCC2)cc1	-8.3%	-1.1%	17.3*	-1.1%	-9.4%	19.6
COc1ccc(C(=O)CCN2CCN(c3ccc(OC)cc3)CC2)cc1	8.6%	?	-0.8	-7.1%	5.9%	-5.6
Cc1ccc(NC(=O)C(=O)NCc2ccc(Cl)cc2)cc1	·	·	·	·	4.0%	·
COc1ccc(/C=C2\SC(=S)N(CCC(=O)NCCCN3CCOCC3)C2=O)cc1	10.7%	-19.1%	13.1*	3.3%	-8.0%	27.7
COc1ccc(CC(=O)NCC(=O)N=Nc2c(O)[nH]c3ccccc23)cc1	-10.2%	8.2%	10.0	-0.5%	-6.6%	-8.9
CS(=O)(=O)c1ccc2nc(NC(=O)c3cccc(NS(=O)(=O)c4ccc(F)c(F)c4)c3)sc2c1	-0.4%	-2.3%	18.6*	-4.0%	-1.8%	35.4
Cc1ccc(N=Nc2ccc(N)cc2C)c(S(N)(=O)=O)c1	?	-2.2%	65.0*	-0.2%	0.0%	93.9*
O=C(NC(=S)Nc1cccc2[nH]ncc12)c1ccccc1	-11.5%	-23.1%	36.2*	-20.5%	-5.8%	58.4*
Cc1cc(SCC(=O)c2cccs2)n2nc(C)c(-c3ccccc3)c2n1	?	2.1%	39.0*	4.4%	-15.8%	39.5*
CCC(=O)NNc1nc2c(C)c(C)ccc2s1	0.1%	9.4%	10.7	0.0%	-10.8%	-2.5
CN(C)c1ccc(/C=N\NC(=O)c2csnn2)cc1	-5.0%	8.2%	18.1*	-26.6%	-12.6%	32.5*
CCOC(=O)c1sc(-c2ccc(F)cc2)cc1N	-8.2%	6.0%	45.7*	12.6%	-3.9%	125.1*
Cc1c(NC(=O)c2ccc(C(C)(C)C)cc2)cccc1[N+](=O)[O-]	-8.8%	8.1%	27.1*	3.1%	-1.2%	22.6
O=C(Nc1nc2c(Cl)cccc2s1)C1CC1	-2.4%	21.8%	15.0	5.4%	-1.0%	27.2
O=C(Nc1nc2c(s1)CN(Cc1ccccc1)CC2)c1c(F)cccc1F	-20.0%	-7.8%	30.5*	1.6%	0.1%	41.9*
Cc1ccccc1/C=N/NC(=O)c1sccc1C	0.6%	-19.9%	37.8*	?	-5.0%	66.3*
Cc1cc(OCCN2CCOCC2)ccc1[N+](=O)[O-]	-25.4%	4.1%	10.1	-5.7%	9.4%	16.9
Cc1cs/c(=N\N=C\c2ccccc2)n1Cc1ccco1	-9.9%	·	22.6*	0.5%	-12.6%	50.9
SMILES	Giardia FBPA inh	RE007 growth inh	CHX counter	LmPK inh	Tb PYK inh	Shiga toxin inh
O=C1Nc2cccnc2Sc2ccccc21	-21.6%	-1.1%	3.4	-8.7%	-5.3%	30.0
COc1ccc(-c2cc(=O)oc3c4c(ccc23)OCN(Cc2ccccc2)C4)cc1	·	·	·	·	1.0%	·
Cc1ccc(C(=O)Nc2ccc(Cl)cc2C)c(Cl)c1	0.2%	8.5%	26.6*	3.8%	2.4%	100.3*
CC(=O)Nc1ccc(NC(=O)c2ccccc2Br)cc1	·	-4.8%	·	·	6.2%	·
O=C(Cc1ccccc1)Nc1ccc(C(=O)Nc2ccc(O)cc2)cc1	3.3%	17.5%	-4.2	1.0%	-4.5%	-7.6
O=C(NCCc1c[nH]c2ccccc12)c1ccc([N+](=O)[O-])cc1	-2.3%	-13.5%	38.0*	0.0%	-4.6%	79.8*
COc1ccc(-c2ccc3c(n2)CCCN3C[C@H](O)CN2CCCc3nc(-c4ccc(Br)cc4)ccc32)cc1	-6.6%[12.9 µM]	·	·	·	·	·
Cc1cccc(C(C)C)c1NC(=O)c1ccc2c(c1)CCCN2S(C)(=O)=O	·	·	·	·	5.7%	·
CCCc1cc(C(=O)NCCc2ccccc2)no1	1.8%	-29.8%	53.4*	9.0%	-5.3%	86.5*
CCN(c1ccccc1)c1nc2ccsc2c(=O)s1	-1.9%	-3.2%	23.0*	2.3%	-6.3%	25.4
CCOC(=O)N1CCc2c(sc(NCc3ccc(OC)c(Br)c3)c2C(=O)Nc2cc(OC)ccc2OC)C1	·	·	·	·	-14.8%	·
CCOC(=O)NC(=O)CSc1nc2ccccc2[nH]1	-6.3%	-8.6%	7.0	2.5%	-3.0%	17.1
CCOC(=O)c1ccc(NC(=O)CSc2nnc(-c3cccs3)n2CC)cc1	-3.8%	-7.4%	3.0	-10.5%	0.5%	2.0
Cc1cccc(OCc2nc(-c3cccnc3)no2)c1	5.7%	-23.8%	15.3*	-7.9%	-1.9%	+
O=C(N/N=C/c1ccc(Br)s1)Nc1ccccc1	0.4%	0.0%	45.7*	-4.5%	-0.4%	53.1
COc1ccccc1-c1cc(C(=O)Nc2cccnc2)no1	0.5%	-14.4%	25.2*	-8.9%	-7.9%	48.5*
CCOC(=O)c1ccc(CN(Cc2ccc(Cl)cc2Cl)S(=O)(=O)c2cccc(Cl)c2)cc1	·	·	·	·	1.9%	·
Cc1ccc(OCCNC(=O)c2ccccc2N)cc1	1.1%	-9.9%	12.9*	1.6%	0.9%	26.8*
CC1(C)OC2CC3C4CC(F)C5=CC(=O)CC[C@@]5(C)C4C(O)C[C@@]3(C)[C@]2(C(=O)CO)O1 (stereo not given in full)	-3.1%	·	·	·	·	·
O=C(Nc1cccc(Cl)c1)c1ccc(Cn2cc(Cl)cn2)cc1	-6.9%	·	14.9*	2.1%	-3.2%	78.8*
COc1ccc(-c2ccc(C3C4C=CCCC4(C)C(=O)N3Cc3ccccc3)c(F)c2)cc1 (stereo not given)	-3.0%	·	7.8	·	·	-3.7
CCN1C(=O)/C(=C2/C=Cc3cc(C)ccc3N2CC)N(C)C1=S	-21.5%	-12.6%	-1.7	14.1µM*	?	-8.5
Cc1ccc(NC(=O)COC(=O)C2=COCCO2)c([N+](=O)[O-])c1	-0.4%	19.4%	26.1*	-5.0%	3.0%	38.4
CC(C)(C)c1ccc(C(=O)N2CCCC(c3nc4c(nnn4Cc4cccc(F)c4)c(=O)[nH]3)C2)cc1 (stereo not given)	·	·	·	·	3.3%	·
CCN(CC)C(=O)COc1ccc(/C(C)=N/NC(=O)c2ccccc2O)cc1	-2.9%	-5.2%	28.4*	10.2%	2.8%	46.2

Bioassay records as filed in PubChem.
